Laboratory results taken from PubChem BioAssay AID1159580 (chemical genetic matrix, 2015).
About 2,000 (36%) of roughly 5,500 compounds were called active. Another 18% or so got no clear call; they are omitted. Cut-off read from the data, not from the text of the source: active = normalized growth mostly below about 0.91 (no sharp cut-off); inconclusive = no clear call, values can overlap the other calls; inactive = mostly above about 0.92. The list shows a part of the results.

Assay: chemical genetic growth profiling, strain panel (AID 1159580);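 note: tested at 20 µM; growth read once vehicle control cultures reached saturation at 30 °C; 1 = growth at the plate median or of vehicle wells; lower values mean less growth of the strain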
Settings: growth OD

Measured: normalized growth

Nc1ccn(C2O[C@H](CO)[C@@H](O)[C@@H]2O)c(=O)n1 (stereo partly drawn)
inactive: S. cerevisiae deletion strains, locus YKL009W, strain mrt4, stronger effect = lower value 0.992 | S. cerevisiae deletion strains, locus YKL068W, stronger effect = lower value 0.994 | S. cerevisiae deletion strains, locus YKL085W, strain MDH1 (second series), stronger effect = lower value 1 | S. cerevisiae deletion strains, locus YKL085W, strain MDH1, stronger effect = lower value 1 | S. cerevisiae deletion strains, locus YKL160W, strain elf1, stronger effect = lower value 1.05 | S. cerevisiae deletion strains, locus YKL190W, strain CNB1, stronger effect = lower value 1.01 | S. cerevisiae deletion strains, locus YKR001C, strain vps1, stronger effect = lower value 1.01 | S. cerevisiae deletion strains, locus YKR026C, strain gcn3, stronger effect = lower value 0.999 | S. cerevisiae deletion strains, locus YKR091W, strain srl3, stronger effect = lower value 0.997 | S. cerevisiae deletion strains, locus YLL001W, strain dnm1, stronger effect = lower value 1.07 | S. cerevisiae deletion strains, locus YLL026W, stronger effect = lower value 0.994 | S. cerevisiae deletion strains, locus YLL041C, strain sdh2, stronger effect = lower value 0.981 | S. cerevisiae deletion strains, locus YLR027C, strain aat2, stronger effect = lower value 0.993 | S. cerevisiae deletion strains, locus YLR039C, strain RIC1, stronger effect = lower value 1.03 | S. cerevisiae deletion strains, locus YLR058C, strain SHM2, stronger effect = lower value 1.01 | S. cerevisiae deletion strains, locus YLR102C, strain apc9, stronger effect = lower value 0.977 | S. cerevisiae deletion strains, locus YLR113W, strain HOG1, stronger effect = lower value 1.04 | S. cerevisiae deletion strains, locus YLR221C, strain rsa3, stronger effect = lower value 1.06 | S. cerevisiae deletion strains, locus YLR258W, strain gsy2, stronger effect = lower value 1.02 | S. cerevisiae deletion strains, locus YLR262C, strain YPT6 (second series), stronger effect = lower value 1 | S. cerevisiae deletion strains, locus YLR262C, strain YPT6, stronger effect = lower value 1.01 | S. cerevisiae deletion strains, locus YLR268W, strain sec22, stronger effect = lower value 0.992 | S. cerevisiae deletion strains, locus YLR320W, strain mms22, stronger effect = lower value 1.06 | S. cerevisiae deletion strains, locus YLR330W, strain CHS5, stronger effect = lower value 1.01 | S. cerevisiae deletion strains, locus YLR342W, strain FKS1 (second series), stronger effect = lower value 1.02 | S. cerevisiae deletion strains, locus YLR342W, strain FKS1, stronger effect = lower value 0.994 | S. cerevisiae deletion strains, locus YLR357W, strain rsc2, stronger effect = lower value 0.988 | S. cerevisiae deletion strains, locus YLR370C, strain arc18, stronger effect = lower value 1.01 | S. cerevisiae deletion strains, locus YLR371W, strain rom2, stronger effect = lower value 0.995 | S. cerevisiae deletion strains, locus YLR384C, strain iki3, stronger effect = lower value 1 | S. cerevisiae deletion strains, locus YLR418C, strain cdc73, stronger effect = lower value 0.966 | S. cerevisiae deletion strains, locus YML016C, strain PPZ1, stronger effect = lower value 1.01 | S. cerevisiae deletion strains, locus YML032C, strain rad52, stronger effect = lower value 1.01 | S. cerevisiae deletion strains, locus YML120C, strain ndi1, stronger effect = lower value 1.02 | S. cerevisiae deletion strains, locus YML124C, strain tub3, stronger effect = lower value 0.988 | S. cerevisiae deletion strains, locus YMR058W, strain fet3, stronger effect = lower value 0.997 | S. cerevisiae deletion strains, locus YMR078C, strain ctf18, stronger effect = lower value 0.992 | S. cerevisiae deletion strains, locus YMR125W, strain sto1, stronger effect = lower value 0.996 | S. cerevisiae deletion strains, locus YMR129W, stronger effect = lower value 0.979 | S. cerevisiae deletion strains, locus YMR205C, strain PFK2, stronger effect = lower value 1.04 | S. cerevisiae deletion strains, locus YMR223W, strain ubp8, stronger effect = lower value 0.995 | S. cerevisiae deletion strains, locus YMR231W, strain pep5, stronger effect = lower value 0.989 | S. cerevisiae deletion strains, locus YMR263W, strain SAP30, stronger effect = lower value 1 | S. cerevisiae deletion strains, locus YMR307W, strain GAS1, stronger effect = lower value 1.04 | S. cerevisiae deletion strains, locus YNL067W, strain RPL9B, stronger effect = lower value 1 | S. cerevisiae deletion strains, locus YNL071W, strain lat1, stronger effect = lower value 0.977 | S. cerevisiae deletion strains, locus YNL128W, strain TEP1, stronger effect = lower value 1.02 | S. cerevisiae deletion strains, locus YNL183C, strain NPR1, stronger effect = lower value 0.964 | S. cerevisiae deletion strains, locus YNL209W, strain ssb2, stronger effect = lower value 0.994 | S. cerevisiae deletion strains, locus YNL233W, strain BNI4, stronger effect = lower value 0.991 | S. cerevisiae deletion strains, locus YNL248C, strain rpa49, stronger effect = lower value 0.993 | S. cerevisiae deletion strains, locus YNL250W, strain rad50, stronger effect = lower value 0.994 | S. cerevisiae deletion strains, locus YNL271C, strain bni1, stronger effect = lower value 0.996 | S. cerevisiae deletion strains, locus YNL298W, strain CLA4, stronger effect = lower value 0.998 | S. cerevisiae deletion strains, locus YNL307C, strain MCK1, stronger effect = lower value 0.997 | S. cerevisiae deletion strains, locus YNL322C, strain KRE1 (second series), stronger effect = lower value 1.01 | S. cerevisiae deletion strains, locus YNR049C, strain mso1, stronger effect = lower value 0.989 | S. cerevisiae deletion strains, locus YNR052C, strain pop2, stronger effect = lower value 0.996 | S. cerevisiae deletion strains, locus YOL006C, strain TOP1, stronger effect = lower value 1.05 | S. cerevisiae deletion strains, locus YOL012C, strain htz1 1.42 | S. cerevisiae deletion strains, locus YOL147C, strain pex11, stronger effect = lower value 0.992 | S. cerevisiae deletion strains, locus YOR001W, strain rrp6, stronger effect = lower value 0.933 | S. cerevisiae deletion strains, locus YOR061W, strain CKA2, stronger effect = lower value 1.01 | S. cerevisiae deletion strains, locus YOR069W, strain VPS5, stronger effect = lower value 1.01 | S. cerevisiae deletion strains, locus YOR070C, strain gyp1, stronger effect = lower value 0.993 | S. cerevisiae deletion strains, locus YOR080W, strain dia2, stronger effect = lower value 0.992 | S. cerevisiae deletion strains, locus YOR083W, strain WHI5, stronger effect = lower value 1.06 | S. cerevisiae deletion strains, locus YOR106W, strain vam3, stronger effect = lower value 1.08 | S. cerevisiae deletion strains, locus YOR136W, strain idh2, stronger effect = lower value 1 | S. cerevisiae deletion strains, locus YOR144C, strain elg1, stronger effect = lower value 1 | S. cerevisiae deletion strains, locus YOR184W, strain ser1, stronger effect = lower value 0.997 | S. cerevisiae deletion strains, locus YOR231W, strain MKK1, stronger effect = lower value 1.03 | S. cerevisiae deletion strains, locus YOR265W, strain rbl2, stronger effect = lower value 1 | S. cerevisiae deletion strains, locus YOR270C, strain vph1, stronger effect = lower value 1.05 | S. cerevisiae deletion strains, locus YOR290C, strain snf2, stronger effect = lower value 1.02 | S. cerevisiae deletion strains, locus YOR316C, strain cot1, stronger effect = lower value 0.993 | S. cerevisiae deletion strains, locus YPL051W, strain arl3, stronger effect = lower value 1.04 | S. cerevisiae deletion strains, locus YPL078C, strain atp4, stronger effect = lower value 1.04 | S. cerevisiae deletion strains, locus YPL106C, strain sse1, stronger effect = lower value 1.01 | S. cerevisiae deletion strains, locus YPL240C, strain hsp82, stronger effect = lower value 1.01 | S. cerevisiae deletion strains, locus YPL241C, strain CIN2, stronger effect = lower value 1.01 | S. cerevisiae deletion strains, locus YPL256C, strain CLN2, stronger effect = lower value 1.03 | S. cerevisiae deletion strains, locus YPR119W, strain clb2, stronger effect = lower value 0.986 | S. cerevisiae deletion strains, locus YPR141C, strain kar3, stronger effect = lower value 0.993 | S. cerevisiae deletion strains, locus YPR163C, strain tif3, stronger effect = lower value 1.01 | S. cerevisiae deletion strains, locus YPR167C, strain met16, stronger effect = lower value 0.995 | S. cerevisiae deletion strains, strain wtn01, stronger effect = lower value 0.993 | S. cerevisiae strains, strain wild type, stronger effect = lower value 1.01
